Results filed as inconclusive are left out. A number with no mark means an inactive call. The source made the active and inactive calls. Calls come from the whole dose curve; as a rule, active = well fitted inhibition curve with a large enough effect; inconclusive = small, poorly fitted or top-dose-only effect; inactive = no such curve, though single readings can be large or run the other way.
biological target: Peripheral myelin protein 22 (Rattus norvegicus) (UniProt P25094); test: Cell-based HiBiT reporter assay to measure PMP22 protein expression in S16 Pmp22-HiBiT cells; details: S16 Schwann Pmp22-HiBiT, NanoGlo luminescence, 48 h; series mostly up to 27.9 µM; activity change, negative = inhibition: at the top concentration
Sequence (P25094 whole entry, looked up): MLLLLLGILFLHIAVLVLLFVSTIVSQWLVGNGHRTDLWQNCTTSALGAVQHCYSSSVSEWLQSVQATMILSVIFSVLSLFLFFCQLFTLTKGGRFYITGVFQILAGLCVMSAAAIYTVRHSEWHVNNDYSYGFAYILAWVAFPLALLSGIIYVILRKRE
From the text: Assay Provider: Jim Inglese Ph.D. National Center for Advancing Translational Science, National Institutes of Health, Rockville, MD CMT is a heterogeneous group of neurological disorders that affect approximately 1 in 2,500 people. In particular, the most common form of CMT, CMT1A is genetically linked to the duplication of the PMP22 gene which leads to Schwann cell overexpression, thus manifesting itself as a typical case of dose-sensitive diseases. To identify small molecule compounds that can mediate the expression of PMP22 we developed a phenotypic assay screening strategy by utilizing genome editing techniques to construct Schwann cell lines containing novel reporter technology to monitor the transcriptional or translational regulation of PMP22. For high sensitivity we use a bioluminescent reporter system embedded in the 3' UTR of the PMP22 gene (S16(c9) Pmp22-F2sN) to identify compounds that inhibit gene expression. […] We can further discriminate the effect of all transcriptionally active molecules on PMP22 translation or stability with an assay that incorporates a short NLuc peptide (HiBiT) at the C-terminus of expressed PMP22 (S16(f8) PMP22-HiBiT) allowing alpha complementation and luminescence detection of membrane-associated PMP22 protein. These assays were screened against the NCATS Sytravon Library Collection. Miniaturization of these assays to 1536-well plate format for quantitative high throughput screening (qHTS) yielded rich data sets immediately from the qHTS assay (S16(c9) Pmp22-F2sN), when compared with data from a cell viability assay (Cell TiterGlo) to identify compounds that decreased the output signals through cellular toxicity to streamline the selection process of actives for subsequent characterization using the HiBiT assay (S16(f8) PMP22-HiBiT).
Cell-based HiBiT reporter assay in S16 Pmp22-HiBiT cells PROTOCOL TABLE (format as described by Inglese J, Shamu CE and Guy RK. 2007) SEQUENCE No. (e.g., 1, 2, 3, etc.); PARAMETER (e.g., Cells, Incubation, Reagent, etc.); VALUE and DESCRIPTION. 1. Cells. Add 1,500 cells in 5 uL in growth media (DMEM High Glucose, No Phenol Red media + 10% heat-inactivated FBS + 1% Pen/Strep supplemented media) per well into Greiner 1536-well white/solid bottom high base, TC-treated plates. 2. Compounds. Library compounds and controls added at 23nL per well, transferred by Pin Tool. 3. Incubation. Incubate plates at 37C, 5% CO2, 95% RH for 48 h. 4. Media removal. Invert and centrifuge plates. 5. Reagent. Add 3uL NanoGlo HiBiT Lytic Detection Reagent per well of Greiner 1536-well plates. 6. Incubation. Incubate plates at room temperature for 15 min., protect from light. 7. Detector. NLuc luminescence measured using CCD-based camera (Viewlux). NOTES (numbers refer to Sequence numbers above; values are from representative experiments) 7. Luminescence Read: Clear filter; Exposure = 10 sec, Gain = High, Speed = Slow, Binning = 2X REFERENCES: 1. Inglese J, Shamu CE and Guy RK, Reporting data from high throughput screening of small molecule libraries, Nature Chemical Biology, 2007, 3(8): 438-441. doi.org/10.1038/nchembio0807-438 2. Yasgar A, Shinn P, Jadhav A, Auld DS, Michael S, Zheng W, Austin CP, Inglese J and Simeonov A, Compound Management for Quantitative High-Throughput Screening. J. Assoc. Lab. Auto., 2008, 13: 79-89. doi: 10.1016/j.jala.2007.12.004

| Structure (SMILES) | Potency | activity change, negative = inhibition [%] |
| --- | --- | --- |
| COc1ccccc1-c1cc(C(F)(F)F)nc(S(=O)(=O)CCCC(=O)Nc2ccccc2F)n1 | 10.2 µM (active) |  |
| CCOc1ccc(NC(=O)CSc2oc(-c3ccc(F)cc3)nc2S(=O)(=O)c2ccc(C)cc2)cc1 |  | -11.9 |
| COc1ccc(Nc2nc3c(S(=O)(=O)c4ccccc4)nnn3c3ccc(Cl)cc23)cc1 |  | -26.5 |
| O=C(Cn1c(-c2cccs2)cc2ccccc21)NCCCN1CCN(c2ccc(F)cc2)CC1 | 6.45 µM (active) |  |
| Cc1ccc(S(=O)(=O)c2nnn3c2nc(NC2CCCCCC2)c2sccc23)cc1C | 14.5 µM (active) |  |
| O=C(NCCCN1CCN(c2ccc(F)cc2)CC1)c1cc2c(Cl)nc3ccccc3c2s1 |  | -1.33 |
| COc1ccc(Br)cc1CC1C(=O)Nc2ccccc21 (centres undefined) | 9.12 µM (active) |  |
| Cc1cccc(-n2c(=O)c3c(c4cc(C)ccc4n3C)n(CC(=O)NCCC3=CCCCC3)c2=O)c1 |  | -18.6 |
| CCc1nnc(NC(=O)c2nc(S(C)(=O)=O)ncc2Cl)s1 | 10.2 µM (active) |  |
| CCCCS(=O)(=O)c1nc(-c2ccc(Br)cc2)cc(-c2ccccc2)c1C#N |  | 100 |
| CCS(=O)(=O)c1ncc(Cl)c(C(=O)Nc2c(C(=O)c3ccc(C)cc3)oc3ccccc23)n1 |  | -7.57 |
| CCOC(=O)c1c(NC(=O)c2nc(S(C)(=O)=O)ncc2Cl)sc(C(C)=O)c1C | 3.24 µM (active) |  |
| COc1ccc(NC(=O)c2oc3ccccc3c2NC(=O)Cc2ccc(F)cc2)c(OC)c1 |  | 30.2 |
| CCc1ccc(OCC(=O)Nc2cc3oc4ccccc4c3cc2OC)cc1 |  | 2.28 |
| COC(=O)CS(=O)(=O)c1nc2ccccc2nc1N1CCCCC1 | 14.5 µM (active) |  |
| COc1ccccc1Nc1nn2c(=O)c3ccc(C(=O)Nc4ccc(F)cc4)cc3nc2s1 | 9.12 µM (active) |  |
| CCN(CC)CCNC(=O)c1cc(-c2ccc(Br)s2)nc2ccccc12 |  | -2.44 |
| Cc1cc(C)c(NC(=O)Cn2c(=O)n(Cc3ccco3)c(=O)c3ccc(C(=O)NC4CCCC4)cc32)c(C)c1 |  | 9.98 |
| COCCCNC(=O)c1ccc(-n2c(-c3ccccc3)cc3c2CCC(C)C3)cc1 (centres undefined) | 5.75 µM (active) |  |
| Cc1cccc(CS(=O)(=O)c2ncc(Cl)c(C(=O)Nc3nc4ccc(F)cc4s3)n2)c1 | 3.63 µM (active) |  |

| Structure (SMILES) | Potency | activity change, negative = inhibition [%] |
| --- | --- | --- |
| Cc1ccc(C)c(NC(=O)Cn2c(=O)n(Cc3ccc4c(c3)OCO4)c(=O)c3ccc(C(=O)NC4CCCCC4)cc32)c1 |  | 10.8 |
| COc1ccccc1-c1cc(C(F)(F)F)nc(S(=O)(=O)CCCC(=O)Nc2ccc(F)cc2F)n1 | 5.13 µM (active) |  |
| O=C(Cn1c(-c2cccs2)cc2cc(F)ccc21)NCCCN1CCN(c2ccccc2F)CC1 | 12.9 µM (active) |  |
| CCc1ccc(NC(=O)Cn2c(=O)n(-c3ccc(OC)cc3)c(=O)c3ccc(C(=O)NCc4ccc(C)cc4)cc32)cc1 |  | -22.4 |
| Cc1ccc(C(=O)Nc2ccc(S(=O)(=O)N3CCC(c4nc5ccccc5s4)CC3)cc2)cc1 |  | -18.4 |
| Cc1c(Cl)cccc1NC(=O)c1oc2ccc(S(=O)(=O)N3CCC4(CC3)OCCO4)cc2c1C |  | 30.2 |
| Cc1ccc(NC(=O)c2nc(S(=O)(=O)Cc3cccc(C)c3)ncc2Cl)cc1 | 4.57 µM (active) |  |
| CC(=O)N1CCc2c(sc(NC(=O)CSc3ccccc3)c2-c2nc3ccccc3s2)C1 | 16.2 µM (active) |  |
| COC(=O)c1ccccc1NC(=O)c1nc(S(=O)(=O)Cc2cccc(C)c2)ncc1Cl | 6.45 µM (active) |  |
| Cc1cccc(Nc2c3c(nc4nncn24)CCC3)c1C |  | -20.4 |
| Cc1ccc(C)c(N2CCN(CCCNC(=O)Cn3c(-c4cccs4)cc4ccccc43)CC2)c1 | 7.24 µM (active) |  |
| Cc1ccc(NC(=O)N2CCc3cc(S(=O)(=O)N4CCC(C)CC4)ccc32)cc1F |  | 10.6 |
| COc1ccccc1Nc1c2c(nc3ccc(NC(=O)/C=C/c4cccc(OC)c4OC)cc13)CCCC2 | 5.13 µM (active) |  |
| COc1ccc(NC(=O)c2nc(S(=O)(=O)Cc3ccc(C)cc3)ncc2Cl)cc1 | 10.2 µM (active) |  |
| Cn1c(=O)oc2cc(S(=O)(=O)N3CCCC(C(=O)N4CCN(c5ccc(Cl)cc5)CC4)C3)ccc21 (centres undefined) | 4.07 µM (active) |  |
| Cc1cccc(N2CCN(C(=O)C3CCCN(S(=O)(=O)c4ccc5c(c4)oc(=O)n5C)C3)CC2)c1C (centres undefined) |  | 56.1 |
| Cc1ccc(CN2C(=O)C(O)(c3c(C)[nH]c4ccccc34)c3ccccc32)cc1 (centres undefined) |  | -24.2 |
| CCCn1c(=N)c(C(=O)NC(C)c2ccccc2)cc2c(=O)n3ccccc3nc21 (centres undefined) |  | 23.9 |
| Cc1ccc(C)c(NC(=O)Cn2c(=O)n(Cc3ccccc3)c(=O)c3oc4ccccc4c32)c1 | 14.5 µM (active) |  |

Source: PubChem BioAssay AID1508644 (National Center for Advancing Translational Sciences (NCATS), 2021)
